This is part of a sample that, as a whole, favours compounds with a hit. Of some 79,000 tested, about 15% had one in any assay. Activity calls are given as the source filed them. Cut-off read from the data, not from the text of the source: active = growth inhibition above about 70%; inactive = the rest.
Columns and labels:
[1] = NCI Yeast Anticancer Drug Screen. Data for the rad50 strain (AID 155);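 note: 0% = growth of vehicle-only cultures of the same strain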; details: S. cerevisiae rad50 strain growth inhibition; at 50.0 µM; stronger effect = higher value
Procedure, shortened: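 Vehicle-treated cultures provide the reference for the growth inhibition reported for compound-exposed, repair-deficient yeast.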

[2] = NCI Yeast Anticancer Drug Screen. Data for the mec2-1 strain (AID 157); details: S. cerevisiae mec2-1 strain, at 50.0 µM, stronger effect = higher value
Procedure, shortened: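 Yeast mec2-1 mutant treated with compound. Readout: growth inhibition vs vehicle controls.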

[3] = NCI Yeast Anticancer Drug Screen. Data for the sgs1 mgt1 strain (AID 161);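 note: 0% = growth of cultures given vehicle only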; details: S. cerevisiae sgs1 mgt1 strain, at 50.0 µM, stronger effect = higher value
Procedure, shortened: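 Inhibition of yeast growth, normalised to vehicle-treated controls, is reported for a strain bearing genetic alterations in DNA damage repair.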

[4] = NCI Yeast Anticancer Drug Screen. Data for the cln2 rad14 strain (AID 165);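 note: 0% = growth equal to vehicle treated cultures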; details: S. cerevisiae cln2 rad14 strain, at 50.0 µM, stronger effect = higher value
Procedure, shortened: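 cln2 rad14 yeast strain; compound exposure; growth inhibition read vs vehicle controls.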

[5] = NCI Yeast Anticancer Drug Screen. Data for the bub3 strain (AID 167); details: S. cerevisiae bub3 mutant strain, at 50.0 µM, stronger effect = higher value
Procedure, shortened: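 Mutant yeast screening strain plus compound; vehicle-treated cultures serve as the 0% inhibition reference.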

[6] = NCI Yeast Anticancer Drug Screen. Data for the mlh1 rad18 strain (AID 175); details: S. cerevisiae mlh1 rad18 strain growth inhibition; at 50.0 µM; stronger effect = higher value
Procedure, shortened: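 Yeast w/ defined DNA-repair lesions; compound exposure; growth vs vehicle controls → % inhibition.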

Measured: growth inhibition

NC(N)=Nc1cccc2c1CC=CC2
inactive: [1] 0.2% | [2] -3.45% | [3] -5.3% | [4] -5.7% | [5] 2% | [6] -0.2%

CC(C)Oc1ccc(N2C(=O)C(C)CNC2=S)cc1 (configuration not stated)
inactive: [1] -13.9% | [2] -1.9% | [3] -1.3% | [4] 4.9% | [5] 6.4% | [6] -8.55%

O=c1[nH]nc(Cc2ccc(Cl)cc2)n1/N=C\CC/C=N\n1c(Cc2ccc(Cl)cc2)n[nH]c1=O
inactive: [1] -18.4% | [2] -0.9% | [3] -14.1% | [4] -4.05% | [5] -13.3% | [6] -3%

O=C(OCC(O)C(O)C(O)C(SCc1ccccc1)SCc1ccccc1)c1ccc([N+](=O)[O-])cc1 (configuration not stated)
inactive: [1] 23.6% | [2] 3.1% | [3] 31.6% | [4] 20.4% | [5] -1% | [6] 5.85%

NNC(=O)C(=O)N/N=C1/CCCC1C(=O)CCC(=O)Nc1ccc(Cl)cc1 (configuration not stated)
inactive: [1] -4% | [2] -14.2% | [3] 0% | [4] -0.2% | [5] 0.3% | [6] -6.9%

OCC1=CC(c2ccccc2)(c2ccccc2)c2ccccc21
active: [1] 95.2% | [2] 96.3% | [3] 96.7% | [4] 93.2% | [5] 95.5% | [6] 95.4%

CNC(=S)ON1CCCCC1
inactive: [1] 6.65% | [2] 19.9% | [3] -23.3% | [4] -7.95% | [5] -5.95% | [6] -38.5%

C1C2CC3(CO3)C1C1OC21 (configuration not stated)
inactive: [1] -39.4% | [2] -13.8% | [3] -26.1% | [4] 3.85% | [5] -22.2% | [6] -10.8%

CCOP(=Nc1ccccc1)(OCC)OCC
inactive: [1] 4.1% | [2] 5.85% | [3] -3.9% | [4] -5% | [5] 1.75% | [6] 9.4%

COc1ccccc1C(=O)O
inactive: [1] -7.45% | [2] -16.8% | [3] -9.4% | [4] -1.75% | [5] -7.35% | [6] -5%

O=C(Nc1ccccc1F)Oc1ccc(Cl)cc1Cl
inactive: [1] 26.8% | [2] 14.7% | [3] 20.5% | [4] 26.8% | [5] 19.4% | [6] 13.2%

Nc1ncnc2c1ccn2Cc1c(F)cccc1Cl
inactive: [1] -0.8% | [2] -7.3% | [3] -10.9% | [4] -1.2% | [5] 6.05% | [6] -13.6%

CCc1ccccc1NC(=O)Nc1ccc(C(=O)O)c(O)c1
inactive: [1] 33.6% | [2] 10.2% | [3] 27.4% | [4] 21.4% | [5] 29.8% | [6] 26.4%

O=C(NC1C=Nc2ccc(Cl)cc2NC1=O)c1ccc(Cl)cc1 (configuration not stated)
inactive: [1] 18% | [2] 20.9% | [3] 31.4% | [4] 23.6% | [5] 6.95% | [6] 31.6%

O=C1C(=Cc2cccnc2)C(=O)c2ccccc21
inactive: [1] 26% | [2] 15.3% | [3] 42.4% | [4] 18.9% | [5] 6.7% | [6] 9%

C[C@@H]1CCC[C@H]1C(N)C(=O)O (some centres not stated)
inactive: [1] -18% | [2] 2% | [3] -3.85% | [4] -25.1% | [5] -18.1% | [6] -12.9%

FC(F)/C=C\c1ccccc1
inactive: [1] 8.85% | [2] -4.55% | [3] -10.4% | [4] -19.8% | [5] -16.9% | [6] 6.9%

O=c1[nH]c(=O)c2ncn(C3OC(CO)C(O)C3O)c2[nH]1.O=c1[nH]c(=O)c2ncn(C3OC(CO)C(O)C3O)c2[nH]1.[NH2-].[NH2-].[Pt+2] (configuration not stated)
inactive: [1] 3.35% | [2] 33.5% | [3] 41.7% | [4] 3.55% | [5] -8.5% | [6] 40.4%

CC(=O)OCCC(=O)Nc1cc([N+](=O)[O-])ccc1OCc1ccccc1
inactive: [1] 7.05% | [2] 1.6% | [3] -6.45% | [4] -3.8% | [5] 3.65% | [6] -16%

CSc1ccc(NC(=O)Nc2ccc(Cl)cc2[N+](=O)[O-])cc1
inactive: [1] -4.55% | [2] 40.5% | [3] 13.6% | [4] -6.05% | [5] 17.9% | [6] 20.3%

COc1cccc2c1C(CO)N1C(C#N)C3CC(C(=O)O)C(C1C2)N3C (configuration not stated)
inactive: [1] 0.25% | [2] -5.9% | [3] -28.3% | [4] 3.4% | [5] 8% | [6] -2.45%

CSC1=Nc2ccccc2N(C)c2c1c(-c1ccccc1)nn2C
inactive: [1] 34.8% | [2] 32.1% | [3] 28.8% | [4] 28.6% | [5] 43% | [6] 21.6%

OCCc1ccccc1CCO
inactive: [1] -29.6% | [2] -17.8% | [3] -13.2% | [4] -16.9% | [5] -5.4% | [6] 8.5%

CCC(c1ccc(OC)cc1)C(C(C)=O)c1ccc(OC)cc1 (configuration not stated)
inactive: [1] -5.55% | [2] -13% | [3] -4.1% | [4] -22.9% | [5] 25.6% | [6] -5.85%

CN(/N=C\c1ccc([N+](=O)[O-])cc1)C(=O)c1ccccc1
inactive: [1] -6.85% | [2] -4.15% | [3] 14.6% | [4] -33.6% | [5] 19.4% | [6] -7.35%

Cn1ncc2c(=O)[nH]c(-c3ccccc3)nc21
inactive: [1] -0.75% | [2] -8.35% | [3] -5.9% | [4] 3.55% | [5] -3.05% | [6] -6.3%

FC(F)(F)c1nc(Cl)c2cn[nH]c2n1
inactive: [1] -8.7% | [2] 39.6% | [3] -1.15% | [4] -16.9% | [5] 25.9% | [6] -24.4%

COC(=O)C(=O)c1c(C(=O)OC)nc2nnc(N)n2c1-c1ccc(O)c(OC)c1
inactive: [1] 0.5% | [2] -11.9% | [3] -2.65% | [4] -31.8% | [5] 16.5% | [6] -9.9%

COC1OC2COC(C)(C)OC2C1OS(=O)(=O)c1ccc(C)cc1 (configuration not stated)
inactive: [1] -1.75% | [2] 12.6% | [3] 6.4% | [4] -17.1% | [5] -0.5% | [6] 29.6%

CCNC(=O)N(C)Cc1ccc(Cl)cc1
inactive: [1] -4% | [2] 8.7% | [3] -11.6% | [4] -71.5% | [5] -8.95% | [6] -5.1%

COCc1cc(C(C)(C)C)cc(CNC2CCCCC2)c1O
inactive: [1] 16% | [2] 12.2% | [3] 27.1% | [4] 13.4% | [5] 12.5% | [6] 10.7%

O=C1C(=Cc2ccc([N+](=O)[O-])cc2)C(=O)c2ccccc21
inactive: [1] 28.9% | [2] 36.6% | [3] 22.1% | [4] 24.1% | [5] 0.15%
active: [6] 85.5%

CCCCCC(C)(O)CC(C)(C)C (configuration not stated)
inactive: [1] -3.15% | [2] 5.75% | [3] 0.55% | [4] -7.95% | [5] 2.2% | [6] 34.8%

OC1CCC(c2ccccc2)CC1 (configuration not stated)
inactive: [1] 29.1% | [2] 11.8% | [3] 19.9% | [4] 15.7% | [5] 4.75% | [6] 7.35%

CN(C)CC(CCC(=O)c1ccccc1)C(=O)c1ccccc1 (configuration not stated)
inactive: [1] 8.05% | [2] 15.8% | [3] 26.2% | [4] -45.8% | [5] 14.2% | [6] 5.5%

OC(c1ccccc1)(c1ccc(-c2ccccc2)cc1)c1cccc2ccccc12 (configuration not stated)
inactive: [1] 28.3% | [2] -14.2% | [3] 21.8% | [4] 9.2% | [5] -2.6% | [6] 5.35%

NC(=O)Oc1ccc(Cc2ccccc2)cc1
inactive: [1] -20.7% | [2] -43.2% | [3] -12.6% | [4] -8.95% | [5] -40.4% | [6] -5.05%

Cc1n[n+](CC(=O)c2ccccc2)c2sc(N)nn12
inactive: [1] -55.8% | [2] -31.4% | [3] -58.6% | [4] -50% | [5] -16.1% | [6] -70.5%

COc1ccc(-n2c(C)c(COC(C)=O)c(COC(C)=O)c2C)cc1
inactive: [1] -5.4% | [2] -18.2% | [3] -0.55% | [4] -2.8% | [5] -7.55% | [6] -55.2%

C[C@@]1(NC(=O)Cc2ccccc2)C(=O)N2CCS[C@@]21c1ccccc1
inactive: [1] 0.4% | [2] 0.8% | [3] -20.6% | [4] -3.2% | [5] 12.8% | [6] 1.95%

CCC(CC)C(=O)OCCCCC1CCCO1 (configuration not stated)
inactive: [1] 6.25% | [2] 11.2% | [3] 4.75% | [4] -16.6% | [5] 12.2% | [6] -2.65%

C=C(CC/C=C\CO)[Si](C)(C)C
inactive: [1] -10.5% | [2] -20.1% | [3] 1.05% | [4] 7.35% | [5] 9.95% | [6] -9.5%

Source: PubChem BioAssay (NCI)
